# Laboratory results taken from PubChem BioAssay AID1159580 (chemical genetic matrix, 2015).
# The whole screen tested about 5,500 compounds, of which about 2,000 (36%) were called active. About 18% were inconclusive and are not listed. The list shows a part of the results. A number with no mark means an inactive call. No stated cut-off is given here; in the data, active means normalized growth mostly below about 0.91 (no sharp cut-off); inconclusive means no clear call, values can overlap the other calls; inactive means mostly above about 0.92.
# Assay: chemical genetic growth profiling, strain panel (AID 1159580);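 further: tested at 20 µM; growth read once vehicle control cultures reached saturation at 30 °C; 1 = growth at the plate median or of vehicle wells; lower values mean less growth of the strain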
# Conditions: S. cerevisiae deletion strains, growth OD
# [1] = locus YAR019C, strain CDC15, active compounds read low
# [2] = locus YBL105C, strain PKC1, active compounds read low
# [3] = locus YBR135W, strain CKS1, active compounds read low
# [4] = locus YBR136W, strain MEC1, active compounds read low
# [5] = locus YBR160W, strain CDC28, active compounds read low
# [6] = locus YDL017W, strain CDC7, active compounds read low
# [7] = locus YDL028C, strain MPS1, active compounds read low
# [8] = locus YDL101C, strain DUN1, active compounds read low
# [9] = locus YDL108W, strain KIN28, active compounds read low
# [10] = locus YDL132W, strain cdc53, active compounds read low
# [11] = locus YDL214C, strain PRR2, active compounds read low
# [12] = locus YDR052C, strain DBF4, active compounds read low
# [13] = locus YDR054C, strain cdc34, active compounds read low
# [14] = locus YDR226W, strain ADK1, active compounds read low
# [15] = locus YDR477W, strain SNF1, active compounds read low
# [16] = locus YER123W, strain YCK3, active compounds read low
# [17] = locus YER133W, strain GLC7, active compounds read low
# [18] = locus YFL009W, strain cdc4, active compounds read low
# [19] = locus YFL029C, strain CAK1, active compounds read low
# [20] = locus YFR003C, strain YPI1, active compounds read low
# [21] = locus YFR019W, strain FAB1, active compounds read low
# [22] = locus YFR028C, strain CDC14, active compounds read low
# [23] = locus YGR040W, strain KSS1, active compounds read low
# [24] = locus YGR052W, strain FMP48, active compounds read low
# [25] = locus YGR092W, strain DBF2, active compounds read low
# [26] = locus YHR030C, strain SLT2, active compounds read low
# [27] = locus YHR079C, strain IRE1, active compounds read low
# [28] = locus YHR082C, strain KSP1, active compounds read low
# [29] = locus YHR205W, strain SCH9, active compounds read low
# [30] = locus YIL147C, strain SLN1, active compounds read low
# [31] = locus YJL095W, strain BCK1, active compounds read low
# [32] = locus YJL128C, strain PBS2, active compounds read low
# [33] = locus YJL157C, strain FAR1, active compounds read low
# [34] = locus YJR016C, strain ILV3, active compounds read low
# [35] = locus YJR066W, strain TOR1 (second series), active compounds read low
# [36] = locus YJR066W, strain TOR1, active compounds read low
# [37] = locus YKL048C, strain ELM1, active compounds read low
# [38] = locus YKL067W, strain YNK1, active compounds read low
# [39] = locus YKL101W, strain HSL1, active compounds read low
# [40] = locus YKL193C, strain SDS22, active compounds read low
# [41] = locus YKL203C, strain TOR2, active compounds read low
# [42] = locus YLR113W, strain HOG1, active compounds read low
# [43] = locus YLR133W, strain CKI1, active compounds read low
# [44] = locus YLR403W, strain SFP1, active compounds read low
# [45] = locus YML070W, strain DAK1, active compounds read low
# [46] = locus YMR001C, strain CDC5, active compounds read low
# [47] = locus YMR205C, strain PFK2 (second series), active compounds read low
# [48] = locus YMR277W, strain FCP1, active compounds read low
# [49] = locus YNL006W, strain LST8, active compounds read low
# [50] = locus YNL020C, strain ARK1, active compounds read low
# [51] = locus YNL161W, strain CBK1, active compounds read low
# [52] = locus YNL183C, strain NPR1, active compounds read low
# [53] = locus YNL207W, strain RIO2, active compounds read low
# [54] = locus YNL222W, strain SSU72, active compounds read low
# [55] = locus YNL307C, strain MCK1 (second series), active compounds read low
# [56] = locus YOL078W, strain AVO1, active compounds read low
# [57] = locus YOL136C, strain PFK27, active compounds read low
# [58] = locus YOR061W, strain CKA2, active compounds read low
# [59] = locus YOR119C, strain RIO1, active compounds read low
# [60] = locus YOR231W, strain MKK1, active compounds read low
# [61] = locus YOR329C, strain SCD5, active compounds read low
# [62] = locus YPL031C, strain PHO85, active compounds read low
# [63] = locus YPL153C, strain RAD53, active compounds read low
# [64] = locus YPL204W, strain HRR25, active compounds read low
# [65] = locus YPL209C, strain IPL1, active compounds read low
# [66] = locus YPL256C, strain CLN2, active compounds read low
# [67] = locus YPR025C, strain CCL1, active compounds read low
# [68] = locus YPR106W, strain ISR1, active compounds read low
# [69] = locus YPR111W, strain DBF20, active compounds read low
# [70] = strain NNK1, active compounds read low
# [71] = strain TSCII, active compounds read low
compound,measurement,setting,value
COc1ccc(/C=C2/C(=O)Nc3ccccc32)cc1,normalized growth,[1],0.877 (active)
same,normalized growth,[2],0.884 (active)
same,normalized growth,[3],0.89 (active)
same,normalized growth,[4],0.894
same,normalized growth,[5],0.899
same,normalized growth,[6],0.893 (active)
same,normalized growth,[7],0.896
same,normalized growth,[8],0.909 (active)
same,normalized growth,[9],0.892 (active)
same,normalized growth,[10],0.873 (active)
same,normalized growth,[11],0.84
same,normalized growth,[12],0.898 (active)
same,normalized growth,[13],0.917
same,normalized growth,[14],0.867 (active)
same,normalized growth,[15],0.762
same,normalized growth,[16],0.858
same,normalized growth,[17],0.777
same,normalized growth,[18],0.868 (active)
same,normalized growth,[19],0.879
same,normalized growth,[20],0.885 (active)
same,normalized growth,[21],0.887
same,normalized growth,[22],0.871 (active)
same,normalized growth,[23],0.776
same,normalized growth,[24],0.836
same,normalized growth,[25],0.733
same,normalized growth,[26],0.667 (active)
same,normalized growth,[27],0.686
same,normalized growth,[28],0.827
same,normalized growth,[29],0.577
same,normalized growth,[30],0.892 (active)
same,normalized growth,[31],0.774
same,normalized growth,[32],0.839
same,normalized growth,[33],0.83
same,normalized growth,[34],0.878 (active)
same,normalized growth,[35],0.692
same,normalized growth,[36],0.729
same,normalized growth,[37],0.887
same,normalized growth,[38],0.89
same,normalized growth,[39],0.906
same,normalized growth,[40],0.877 (active)
same,normalized growth,[41],0.859
same,normalized growth,[42],0.758 (active)
same,normalized growth,[43],0.845
same,normalized growth,[44],0.652 (active)
same,normalized growth,[45],0.859
same,normalized growth,[46],0.88 (active)
same,normalized growth,[47],0.866
same,normalized growth,[48],0.867 (active)
same,normalized growth,[49],0.895 (active)
same,normalized growth,[50],0.841
same,normalized growth,[51],0.874 (active)
same,normalized growth,[52],0.821
same,normalized growth,[53],0.866 (active)
same,normalized growth,[54],0.894
same,normalized growth,[55],0.873
same,normalized growth,[56],0.879 (active)
same,normalized growth,[57],0.825
same,normalized growth,[58],0.861
same,normalized growth,[59],0.899
same,normalized growth,[60],0.877
same,normalized growth,[61],0.891 (active)
same,normalized growth,[62],0.748
same,normalized growth,[63],0.788
same,normalized growth,[64],0.708
same,normalized growth,[65],0.894 (active)
same,normalized growth,[66],0.691 (active)
same,normalized growth,[67],0.912
same,normalized growth,[68],0.892 (active)
same,normalized growth,[69],0.89
same,normalized growth,[70],0.866 (active)
same,normalized growth,[71],0.863 (active)
COc1cc(OC)c(/C=C2/C(=O)Nc3ccccc32)c(OC)c1,normalized growth,"locus YAL013W, strain DEP1, active compounds read low",1.01
same,normalized growth,"locus YAL040C, strain CLN3, active compounds read low",0.983
same,normalized growth,"locus YCL061C, strain MRC1 (second series), active compounds read low",1.01
same,normalized growth,"locus YDR150W, strain NUM1, active compounds read low",1.01
same,normalized growth,"locus YDR363W, strain ESC2, active compounds read low",0.984
same,normalized growth,"locus YER002W, strain NOP16, active compounds read low",1.02
same,normalized growth,"locus YJR075W, strain HOC1, active compounds read low",1.01
same,normalized growth,"locus YMR307W, strain GAS1, active compounds read low",1.01
same,normalized growth,"locus YNL153C, strain GIM3, active compounds read low",0.914
same,normalized growth,"locus YNL175C, strain NOP13, active compounds read low",0.972
same,normalized growth,"locus YNL197C, strain WHI3, active compounds read low",0.979
same,normalized growth,"locus YNL224C, strain SQS1, active compounds read low",0.996
same,normalized growth,"locus YNL322C, strain KRE1, active compounds read low",1
same,normalized growth,"locus YOR083W, strain WHI5 (second series), active compounds read low",0.967
Cc1ccc(C)n1-c1ccc(/C=C2/C(=O)Nc3ccccc32)cc1,normalized growth,[1],0.957
same,normalized growth,[2],0.973
same,normalized growth,[3],0.975
same,normalized growth,[4],0.972
same,normalized growth,[5],0.962
same,normalized growth,[6],0.971
same,normalized growth,[7],0.964
same,normalized growth,[8],0.979
same,normalized growth,[9],0.968
same,normalized growth,[10],0.974
same,normalized growth,[11],0.91
same,normalized growth,[12],0.986
same,normalized growth,[13],0.983
same,normalized growth,[14],0.968
same,normalized growth,[15],0.931
same,normalized growth,[16],0.903
same,normalized growth,[17],0.932
same,normalized growth,[18],0.947
same,normalized growth,[19],0.957
same,normalized growth,[20],0.981
same,normalized growth,[21],0.948
same,normalized growth,[22],0.976
same,normalized growth,[23],0.945
same,normalized growth,[24],0.925
same,normalized growth,[25],0.839
same,normalized growth,[26],0.662 (active)
same,normalized growth,[27],0.832
same,normalized growth,[28],0.907
same,normalized growth,[29],0.857
same,normalized growth,[30],0.97
same,normalized growth,[31],0.878
same,normalized growth,[32],0.973
same,normalized growth,[33],0.923
same,normalized growth,[34],0.972
same,normalized growth,[35],0.912
same,normalized growth,[36],0.794
same,normalized growth,[37],0.963
same,normalized growth,[38],0.887
same,normalized growth,[39],0.939
same,normalized growth,[40],0.979
same,normalized growth,[41],1.02
same,normalized growth,[42],0.837 (active)
same,normalized growth,[43],0.926
same,normalized growth,[44],0.925
same,normalized growth,[45],0.916
same,normalized growth,[46],0.97
same,normalized growth,[47],0.932
same,normalized growth,[48],0.957
same,normalized growth,[49],0.976
same,normalized growth,[50],0.936
same,normalized growth,[51],0.975
same,normalized growth,[52],0.936
same,normalized growth,[53],0.974
same,normalized growth,[54],0.978
same,normalized growth,[55],0.947
same,normalized growth,[56],0.972
same,normalized growth,[57],0.9
same,normalized growth,[58],0.932
same,normalized growth,[59],0.942
same,normalized growth,[60],0.863
same,normalized growth,[61],0.977
same,normalized growth,[62],0.931
same,normalized growth,[63],0.92
same,normalized growth,[64],0.935
same,normalized growth,[65],0.977
same,normalized growth,[66],0.855 (active)
same,normalized growth,[67],0.971
same,normalized growth,[68],0.968
same,normalized growth,[69],0.958
same,normalized growth,[70],0.959
same,normalized growth,[71],0.967
